# Screens: PubChem, several laboratories
# Bead autofluor = flagged as autofluorescent in microsphere protease counterscreen. compound autofluorescence counterscreen, microsphere flow cytometry; active compounds read high. fluorescence intensity (test concentration not listed). 360,000 tested, 3.1% active. AID 624483; in the data active means fluorescence intensity above about 16000; inconclusive means no clear call, values can overlap the other calls
# Anthrax LF inh2 = anthrax lethal factor protease inhibition | inhibition, % at 10 µM | 360,000 tested, 0.12% active | multiplex microsphere protease cleavage assay, LF; further: plate controls were buffer without enzyme for full effect and enzyme alone for no effect
# BoNT F protease = BoNT F light chain protease inhibition; Multiplex microsphere protease cleavage assay, flow cytometry; inhibition, % at 10 µM; 360,000 tested, 0.22% active; AID 588497; in the data active means inhibition above about 35%, passing the limit was not always enough; inconclusive means no clear call, values can overlap the other calls; further: plate controls were buffer without enzyme for full effect and enzyme alone for no effect
# BJeLR lethal = kills HRASV12-expressing BJeLR cells; BJeLR (HRASV12) viability, CellTiter-Glo ATP luminescence, 48 h; inhibition, % (test concentration not listed); 300,000 tested, 0.17% active; AID 1554; in the data active means inhibition above about 50%; inconclusive means no clear call, values can overlap the other calls
# BoNT A protease = blocks Botulinum neurotoxin A light chain protease; multiplex microsphere protease substrate cleavage, flow cytometry; inhibition, % at 10 µM; 360,000 tested, 0.17% active; AID 588499; further: plate controls were buffer without enzyme for full effect and enzyme alone for no effect
# Starred values were filed as active, the others as inactive; ? = inconclusive; / = no result given. A selection: hits, their analogues and other compounds. The true share with any hit is near 3.5%. Unless noted, no stated cut-off is given here; in the data, active means inhibition above about 30%; inconclusive means no clear call, values can overlap the other calls; inactive means below that.
SMILES,Bead autofluor,Anthrax LF inh2,BoNT F protease,BJeLR lethal,BoNT A protease
NC(=O)CSc1oc(-c2ccco2)nc1S(=O)(=O)c1ccc(F)cc1,3729,-4.4,9.8,-8.4,-0.6
Cc1ccc(C)c(NC(=O)c2nnn(Cc3ccccc3C)c2N)c1,23851*,-2.3,-3.2,1.9,-0.9
c1ccc(OCc2nn3c(-c4ccncc4)nnc3s2)cc1,21442*,-1.0,-4.7,10.4,-4.2
CC(CN1CCOCC1)OC(=O)c1ccccc1 (configuration not stated),3519,-3.9,?,-11.3,?
Cc1cccc(-c2noc(CCCC(=O)N3CCOCC3)n2)c1,21401*,-6.0,5.1,/,7.1
CC(C)COC(=O)Nc1nnc(SCc2ccccc2F)s1,22547*,4.5,6.3,-0.5,1.6
c1nc(N2CCCC2)c2[nH]cnc2n1,23416*,-0.9,-0.2,-3.5,?
Cn1nc(-c2ccccc2)cc1NC(=O)[C@@H]1O[C@H](CO)[C@H](O)[C@H](O)[C@H]1O,3420,-0.1,-1.4,/,-0.4
Cn1ccnc1SCC(=O)c1cccc(Br)c1,19955*,0.6,-4.8,15.8,-0.1
CC(=O)Nc1nnc(/C=C/c2cccc([N+](=O)[O-])c2)s1,4252,-1.6,63.1*,1.8,-0.4
Cc1cc(C)nc(N2CCCC(C(=O)Nc3cc(F)ccc3C)C2)n1 (configuration not stated),22529*,-2.8,2.2,3.8,2.5
Cc1cc(Cl)ccc1-c1nc(NC(C)C)nc2ccsc12,3509,-7.0,-5.8,/,0.1
CCNc1cc(N2CCN(C)CC2)ccc1[N+](=O)[O-],4115,-2.2,-3.6,-32.1,0.2
O=[N+]([O-])c1cc2cccnc2c2ncccc12,/,/,/,-16.3,/
CC(=O)c1cccn1S(=O)(=O)c1ccccc1,3581,-2.4,2.0,-4.0,0.9
COc1cccc2c1C(=O)c1c(O)c3c(c(O)c1C2=O)CC(O)(C(=O)CO)CC3OC1CC(N(C)C)C(O)C(C)O1 (configuration not stated),3384,-30.8,-46.3,/,0.8
COc1cc2sc(-c3ccc(S(C)(=O)=O)cc3)c(C#CCO)c2cc1OC,2849,-5.0,-0.4,/,1.5
Cc1ccc(-c2ccc(CCC(=O)O)n2-c2cccc(O)c2)cc1,19713*,-0.7,-1.1,1.2,-0.1
COc1ccc(/C=N/NC(=O)c2[nH]c3ccc(Br)cc3c2-c2ccccc2)cc1,2382,1.5,-5.7,55.1*,0.7
COc1ccc(NC(=O)CSc2nnc(-c3ccccn3)n2N)cc1,9304,-24.5,35.1*,9.6,33.7*
Cc1ccc(OCc2ccc(C(=O)NN)o2)c([N+](=O)[O-])c1,4140,9.2,?,2.6,2.1
COc1ccc(NC(=O)C23CC4CC(C2)CC(n2cnc(Br)n2)(C4)C3)cc1Cl,16232*,-0.8,-3.4,-12.3,-0.1
COC(=O)CC1SCCNC1=O (configuration not stated),20974*,0.8,-1.2,-6.5,-1.4
Cc1ccc(C(=O)NCCN2CCC(n3c(=O)[nH]c4ccccc43)CC2)cc1C,5964,-1.4,-8.4,/,0.5
Cc1ccc(NC(=O)COC(=O)CN2C(=O)NC3(CCCC3)C2=O)cc1Cl,3923,4.0,-6.5,/,-1.1
SMILES,Bead autofluor,Anthrax LF inh2,BoNT F protease,BJeLR lethal,BoNT A protease
CC(=O)C1=C(O)C(=O)N(CCCCCC(=O)O)C1c1ccc(N(C)C)cc1 (configuration not stated),4553,2.9,-4.7,-0.3,-0.7
CC(C)(C)OC(=O)N1O[C@H]2C[C@@H]1[C@@H]1[C@@H]2N=NN1C12CC3CC(CC(C3)C1)C2,3565,-8.6,-6.9,/,0.0
C/C(=N\NC(=O)c1cccc2ccccc12)c1ccccn1,6609,4.2,0.1,79.0*,-1.8
Cc1nn(C(C)c2n[nH]c(=S)n2-c2ccc(F)cc2)c(C)c1[N+](=O)[O-] (configuration not stated),17161*,-1.8,-6.3,3.7,-2.6
COc1cccc2c1C(=O)c1c(O)c3c(c(O)c1C2=O)C[C@@](O)(C(=O)CO)C[C@@H]3O[C@H]1C[C@H](N)[C@@H](O)[C@H](C)O1,2915,-108.1,-121.2,74.1*,1.1
CC(=NCCCO)c1c(O)[nH]c(=O)[nH]c1=O,6289,3.3,4.8,-2.3,-0.3
CC1=C(C#N)C(NC(=O)C2CC2)(C(F)(F)F)C(=O)N1 (configuration not stated),2441,0.1,4.3,-4.9,-0.1
